Assay results taken from PubChem BioAssay AID463173 (ICCB-Longwood Screening Facility, Harvard Medical School, 2010).
In all, about 52,000 compounds went through this assay and about 1,700 (3.3%) were called active. What follows is part of a selection rich in actives, with near analogues and random picks from the rest. Unmarked numbers belong to inactive results. Rule as the data show it: active = survival mostly below about 52% (no sharp cut-off); inactive = mostly above about 56%.

Each compound was assayed on Wild type (assay: S. aureus survival, RN4220 and DeltatarO strains – OD600, teichoic acid synthesis inhibitors, primary screen (AID 463173)). Details: S. aureus RN4220 wild type/DeltatarO growth, OD600, 18 h, active compounds read low, screened at 18.75 µg/mL (by protocol).
Compound `COc1ccccc1CNC(=O)C(=O)NCC(c1ccco1)S(=O)(=O)c1cccs1` (centres undefined) has a survival of 101%. For `CCN(C(=O)c1cc2cc3ccc(OC)cc3nc2o1)c1cccc(C)c1`, the survival was 0% (active). For `Cc1cc(N2CCN(c3cccc(C(F)(F)F)c3)CC2)n2nc(-c3ccccc3C)nc2n1`, the survival was 11% (active). `COc1ccc(Nc2nc(-c3ccc(C)cc3)nc3ccccc23)c(OC)c1` was tested, and the survival was 70%. `CC(C)(C)c1ccc(Cn2c(Cc3ccccc3)nc3ccccc32)cc1` was tested, and the survival was -1% (active). `CNS(=O)(=O)c1cn(CC(=O)N2CCN(c3cc(C)ccc3C)CC2)cc1S(=O)(=O)NC` was tested, and the survival was 83%. `Cc1ccc(-c2nnn3c2nc(NC2CCC(C)CC2)c2ccccc23)cc1` (centres undefined) was tested, and the survival was 4% (active). `COc1ccccc1C(=O)Nc1ccc(-c2cc(C(F)(F)F)nn2-c2ccccc2)cc1` was tested, and the survival was 39%. `CC(=O)N1CCc2cc(CNC(=O)Nc3ccc(Br)c(C)c3)ccc21` gave a survival of 85%. In the case of `Cc1oc2ccc(O)c(CN(C)Cc3ccccc3)c2c1C(=O)Nc1cccc(C(F)(F)F)c1`, the survival is reported as 10% (active). Work on `O=C(NCCCN1CCN(c2ccc(F)cc2)CC1)c1cnn(-c2ccc(F)cc2)c1-n1cccc1` yielded a survival of 82%. `CC1CCN(c2ccc(NC(=O)c3cccc(Cl)c3)cc2C(=O)O)CC1` showed a survival of 76%. With `CCc1nn(CC(=O)NCC(C)c2ccccc2)c(=O)c2cc3c(OC)cccc3n12` (centres undefined) the survival was 89%. `COc1ccc(OCCn2cc(C(=O)C3CCCCC3)c3ccccc32)cc1` showed a survival of 31%. With `Cn1c(=O)c(=O)n(C)c2cc(NC(=O)c3cccc(F)c3)c(Cl)cc21` the survival was 71%. Work on `Cc1ccc(CNc2ccc(-c3nc(-c4ccncc4)no3)cc2[N+](=O)[O-])cc1` yielded a survival of 87%. For `CCOc1ccc(-n2c(=O)c3c(C)c(C)sc3n(Cc3ccccc3C)c2=O)cc1`, the survival was 89%. `O=C(NCc1ccccc1Cl)c1ccc(NC(=O)N2CCSc3ccccc32)cc1` showed a survival of 67%. `Cc1cc(C)cc(NC(=O)C2CCN(S(=O)(=O)c3cccc(-c4noc(C)n4)c3)CC2)c1` was tested, and the survival was -6% (active). For `O=C(COCc1cc(-c2ccc(F)cc2)on1)Nc1cccc(C(F)(F)F)c1`, the survival was 77%. `Cc1cccc(OCCCn2c(CCNC(=O)C(C)(C)C)nc3ccccc32)c1` showed a survival of 84%. For `COc1ccc(C2=NS(=O)(=O)N(C)C(C(=O)Nc3ccc(OC(F)(F)F)cc3)=C2)cc1`, the survival was 55%. `COc1ccccc1CNC(=O)CCNS(=O)(=O)c1ccc2c(c1)oc(=O)n2C` showed a survival of 83%. For `COc1ccc(-c2nc3ccccc3n2Cc2ccc(Cl)cc2)cc1`, the survival was 4% (active). `CCOc1ccc(C(=O)c2cn(CC(=O)Nc3cc(OC)ccc3OC)c3cc(OC)c(OC)cc3c2=O)cc1` was tested, and the survival was 68%. `Cc1cccc(N2CCN(C(c3ccccc3)c3nnc(-c4ccccc4Cl)o3)CC2)c1C` (centres undefined) gave a survival of 52%. `CCOc1ccc(NC(=O)CCCc2nc(-c3cccc(OC)c3)no2)cc1` gave a survival of 87%. `CCCc1nn2c(=O)cc(COC(=O)c3ccc(NC(=O)COc4ccccc4)cc3)nc2s1` showed a survival of 83%. For `O=C(NC1CCCCC1)c1ccc(CSc2nc3cccnc3n2Cc2ccc(F)cc2)cc1`, the survival was 19%. With `COc1ccc(NS(=O)(=O)c2ccc3c(c2)[C@H]2C=CC[C@H]2[C@@H](c2ccc(C(=O)O)cc2)N3)cc1` the survival was 68%. `CCOc1ccc(C2C(=O)N(C3CCCCCC3)CC(=O)N2Cc2ccccc2)cc1OC` (centres undefined) gave a survival of 75%. In the case of `CCOC(=O)c1ccc(N2C(=O)c3n[nH]c(-c4ccco4)c3C2c2ccc(O)cc2)cc1` (centres undefined), the survival is reported as 67%. Work on `CC(C)COc1ccc(Nc2ncnc3ccc(Br)cc23)cc1` yielded a survival of 79%. For `Cc1cc(NC(=O)C(C)(C)Oc2ccc(Cl)cc2)cc(-c2nc3ncccc3o2)c1O`, the survival was 92%. `COc1ccc(N2CCN(C(=O)c3cc4c(s3)-c3ccccc3OC4)CC2)cc1` was tested, and the survival was 116%. In the case of `O=C(NC1CCCCC1)c1cccnc1Nc1ccccc1F`, the survival is reported as 113%. `COc1ccc(-c2nnn3c2nc(NCc2ccc(C)cc2)c2ccccc23)cc1` was tested, and the survival was 85%. In the case of `CCOc1ccccc1N(C)C(=O)c1c2c(nc3ccccc13)C(=O)N(C1CCCCC1)C2`, the survival is reported as 90%. `COc1ccc(Br)cc1C1Sc2ccccc2NC2=C1C(=O)c1ccccc12` (centres undefined) was tested, and the survival was 41%. `CCOc1cc(CNC(=O)C2COc3ccccc3C2)cc(OCC)c1OCC` (centres undefined) gave a survival of 73%. With `CCOc1ccc(Cn2nnc3c(=O)[nH]c(C4CCN(C(=O)c5ccccc5)CC4)nc32)cc1` the survival was 3% (active). `CC(=O)N1CCc2cc(S(=O)(=O)NC(Cc3ccccc3)C(=O)Nc3ccc(C)cc3C)ccc21` (centres undefined) showed a survival of 74%. In the case of `Cc1ccc(NC(=O)CSc2nc3ccccc3n2CC(=O)N2CCC(C)CC2)cc1C`, the survival is reported as -1% (active). With `CCOc1ccc(-c2nc(-c3ccccc3)c(-c3ccccc3)[nH]2)cc1OCC` the survival was 163%. `CCOC(=O)c1ccc(N2CCN(c3ccc(F)cc3)CC2)c(NC(=O)Nc2cccc(OC)c2)c1` gave a survival of 67%. `CNC(=O)C1CCN(Cc2cc3ccccc3n2Cc2cccc(C)c2)CC1` showed a survival of 81%. Compound `Cc1cc(NC(=O)c2cccnc2)cc(-c2nc3cc(Cl)ccc3o2)c1O` has a survival of 157%. With `CC(CN1CCCC1)OC(=O)c1ccc(F)cc1` (centres undefined) the survival was 109%. With `COc1ccc(-c2nn3c(-c4ccc(OC)cc4)nnc3c3ccccc23)cc1` the survival was 73%. `O=C(CSc1nnc(-c2ccc(Cl)cc2)c(-c2ccc(Cl)cc2)n1)NC1CCCC1` was tested, and the survival was 65%. `COc1cccc(C(=O)Nc2nc(-c3nnn(-c4ccccc4C(F)(F)F)c3C)ns2)c1` gave a survival of 76%. `CCN(CC)C(=O)C1CCN(Cc2ccccc2F)CC1` was tested, and the survival was 107%. `CCc1ccc(-c2nc(CSCC(=O)NCc3ccc(C)cc3)c(C)o2)cc1` was tested, and the survival was 0% (active). With `CC(=O)Nc1c(C)nn(-c2ccccc2)c1N1CCC(C(=O)NCc2ccc(F)cc2)CC1` the survival was -3% (active). `CC(Oc1ccc(/C=C(/C#N)C(=O)N2CCOCC2)cc1)C(=O)O` (centres undefined) showed a survival of 104%. In the case of `C=CCc1cccc2cc(-c3nc4ccc(C)cc4[nH]3)c(=O)oc12`, the survival is reported as -3% (active). `CCOC(=O)CSc1nc2sc3c(c2c(=O)n1Cc1ccccc1)CC(C)CC3` (centres undefined) was tested, and the survival was 68%. For `O=c1cc2nc(-c3ccccc3F)nc(SCc3ccc(Br)cc3)n2[nH]1`, the survival was -2% (active). Compound `O=C(NCCCN1CCN(c2ccccc2F)CC1)c1sc2ncccc2c1-n1cccc1` has a survival of 81%. Compound `CCCN(CCC)CCNC(=O)c1cc2c(-c3ccc(Cl)cc3)nn(C)c2s1` has a survival of 81%. Work on `COc1ccc(-c2cc(C(=O)Nc3sc4c(c3C#N)CCCC4)no2)cc1OC` yielded a survival of 80%. `CCc1ccccc1NC(=O)N1CCC(CN2CCc3ccccc3C2)CC1` was tested, and the survival was 60%. `COc1cccc(NC(=O)Cn2c(=O)n(Cc3ccc4c(c3)OCO4)c(=O)c3oc4ccccc4c32)c1` showed a survival of 80%. For `COc1ccccc1OCCn1c(NC(=O)c2ccc(Cl)cc2)nc2ccccc21`, the survival was 80%. For `COC(=O)c1cnc(N2CCN(c3ccccc3F)CC2)c2ccccc12`, the survival was 93%. With `COc1ccc(CCC(=O)NC2CC(=O)N(c3ccc(OC)cc3)C2)cc1` (centres undefined) the survival was 79%. Work on `N#Cc1c(C(F)(F)F)cc(-c2cccs2)nc1SCC(=O)Nc1ccc(Cl)cc1` yielded a survival of 78%. `Cc1ccc(-c2nn(CC(=O)NC3CCCC3)c3c2cnc2ccc(F)cc23)cc1C` gave a survival of 74%. In the case of `COc1ccc(CCNc2nc3c(-c4cccc(C(F)(F)F)c4)nnn3c3ccccc23)cc1OC`, the survival is reported as 83%. With `COc1ccc(C)c2sc(N3CCN(C(=O)c4ccco4)CC3)nc12` the survival was -1% (active). `COC(=O)c1c(C)oc2c1cc(NS(=O)(=O)c1c(C)cc(C)cc1C)c1ccccc12` was tested, and the survival was 25% (active). `COc1ccc(Nc2cc(C(=O)NCc3ccccc3)c3ccccc3n2)cc1OC` gave a survival of 83%. `N#C/C(=C\c1ccc(-c2ccccc2C(=O)O)o1)c1nc2ccccc2[nH]1` showed a survival of 84%. `COC(=O)Cn1c(SCCOc2ccccc2Cl)nc2ccccc21` gave a survival of 81%. `COc1cccc(N2CCN(C(=O)CCCn3c(=O)[nH]c4ccc(Br)cc4c3=O)CC2)c1` showed a survival of 53%. With `COc1ccc2c(c1)CCc1c(C(=O)Nc3c(C)nn(Cc4ccc(C)cc4)c3C)noc1-2` the survival was 16% (active). In the case of `Cc1ccc(CCNC(=O)c2ccc(CSCc3ccc(C)cc3)o2)cc1`, the survival is reported as 65%. `CCc1cc(=O)[nH]c(SCc2nc(-c3cccc(Cl)c3)no2)n1` showed a survival of 22%. `CC(=O)Nc1ccc(S(=O)(=O)NC2=NCN(C(C)C)CN2)cc1` gave a survival of 143%. `CCOc1ccccc1NC(=O)CN1C=NS(=O)(=O)c2ccccc21` showed a survival of 59%. With `Cc1ccc(C(=O)NCCSc2c(C)[nH]c3ccccc23)cc1C` the survival was 19% (active). For `COc1ccccc1OC(C)C(=O)Nc1cccc(-c2nc3ccccc3o2)c1` (centres undefined), the survival was 3% (active). `CCS(=O)(=O)N1CC(=O)N(c2cccc(C)c2C)C(C)(C(=O)NC2CCCCC2)C1` (centres undefined) gave a survival of 89%. Compound `c1ccc2c(c1)ncn2CCn1cnc2ccccc21` has a survival of 104%. `Cc1cc(C)c(S(=O)(=O)N2CCN(Cc3ccc4c(c3)OCO4)CC2)cc1C` was tested, and the survival was 9% (active). Work on `Cn1nnc2c(N3CCN(c4ccccc4)CC3)ncnc21` yielded a survival of 88%. In the case of `Cc1ccc(NC(=O)CN2C(=O)CSc3ccc(S(=O)(=O)N4CCCC4)cc32)cc1F`, the survival is reported as 99%. With `CCOC(=O)c1c(NC(=O)COc2ccc(F)cc2)sc2c1CCC(C)C2` (centres undefined) the survival was 69%. Work on `CC(C)c1ccccc1NC(=O)CC(C)(C)C` yielded a survival of 121%. For `COc1ccc2cc3cc(C(=O)NCc4ccccc4OC)oc3nc2c1`, the survival was 80%. `CCCn1c2ccccc2c2cnn(CC(=O)NC(C)CC)c(=O)c21` (centres undefined) was tested, and the survival was 64%. `CCc1ccccc1NC(=O)CN1CCC(NC(=O)NC2CCCCC2)CC1` showed a survival of 102%. For `CCc1ccccc1NC(=O)c1cc(S(=O)(=O)N2CCCC2)cn1C`, the survival was 84%. For `CC(C)(C)OC(=O)N1CCC(c2c(C(=O)NCc3cccs3)cnn2-c2ccc(F)cc2F)CC1`, the survival was 81%.
